Measured values taken from PubChem BioAssay.
Active and inactive are the calls of the source.

What was measured:
[1] = system: Wnt5a (protein binding on small-molecule microarray); test: small molecules binding Wnt5a protein – biophysical, small-molecule microarray, 635/667 nm fluorescence, primary screen (AID 1142); settings: 635 nm fluorescence, higher = more signal;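 also: fluorescence read at 667 nm with signal to noise per printed feature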
[2] = ATP-based viability of Huh7 replicon cells – cell-based, CellTiter-Glo luminescence, basal, 48 h, cytotoxicity control for HCV replication inhibitor project, primary screen (AID 1143); settings: higher = more signal, called active from +8 up or from −8 down;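 also: Huh7 hepatoma cells carrying a hepatitis C replication reporter with no stimulus; test concentration not given here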
[3] = basal CRE-LacZ reporter activity in PC12 – cell-based, unstimulated, primary screen (AID 1145); settings: no forskolin, luminescence, 4.5 h, higher = more signal, called active from +8 up or from −8 down
[4] = forskolin-driven CRE-LacZ activity in PC12 – cell-based, CRE-LacZ reporter, forskolin-stimulated, primary screen (AID 1146); settings: luminescence, 4.5 h, higher = more signal, called active from +8 up or from −8 down;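 also: PC12 cells with 6xCRE LacZ reporter stimulated by forskolin 10 µM; beta-galactosidase reporter signal reflecting CREB driven transcription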
[5] = molecular target: Streptavidin (Streptomyces avidinii) (UniProt P22629); test: compounds binding control protein streptavidin – biophysical, small-molecule microarray, 635/667 nm fluorescence, artefact control for SMM compound annotation, primary screen (AID 1147); settings: higher = more signal;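 also: signal reflects streptavidin binding to arrayed compounds as a control protein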
Sequence of Streptavidin (Streptomyces avidinii) (P22629 whole entry, looked up): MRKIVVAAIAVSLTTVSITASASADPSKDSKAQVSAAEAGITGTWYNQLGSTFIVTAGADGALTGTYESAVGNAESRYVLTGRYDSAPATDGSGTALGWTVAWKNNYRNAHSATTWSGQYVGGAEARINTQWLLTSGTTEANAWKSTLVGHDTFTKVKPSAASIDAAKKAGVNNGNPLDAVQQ

[6] = probe aInhba binding on compound microarray – biochemical, small-molecule microarray, 635/667 nm fluorescence, primary screen (AID 1148); settings: higher = more signal;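 also: score merges 667nm spot fluorescence with signal-to-noise for antibody binding to printed compounds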
[7] = molecular target: Torsin-1A (Homo sapiens) (UniProt O14656); test: TOR1A wild-type binding on microarray – cell lysate, small-molecule microarray, lysate, 635/667 nm, primary screen (AID 1149); settings: COS7 hTOR1A-WT lysate, 635 nm fluorescence, higher = more signal
Sequence of Torsin-1A (Homo sapiens) (O14656 whole entry, looked up): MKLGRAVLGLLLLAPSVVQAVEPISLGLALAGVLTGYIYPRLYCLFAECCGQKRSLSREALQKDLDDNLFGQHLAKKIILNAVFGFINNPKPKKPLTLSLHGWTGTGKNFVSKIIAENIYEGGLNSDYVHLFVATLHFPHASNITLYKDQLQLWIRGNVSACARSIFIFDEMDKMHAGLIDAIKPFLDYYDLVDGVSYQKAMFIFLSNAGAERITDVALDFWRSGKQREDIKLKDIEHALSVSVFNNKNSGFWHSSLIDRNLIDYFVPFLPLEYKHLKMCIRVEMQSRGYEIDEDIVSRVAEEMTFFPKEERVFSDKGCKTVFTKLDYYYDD

[8] = molecular target: Torsin-1A (Homo sapiens) (UniProt O14656); test: torsin A mutant lysate binding on microarrays – cell lysate, small-molecule microarray, COS7 lysate, 635/667 nm fluorescence, primary screen (AID 1150); settings: COS7 hTOR1A mutant lysate, 635 nm fluorescence, higher = more signal;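 also: score pools 667 nm emission and signal to noise measuring lysate protein binding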
[9] = system: Sonic hedgehog protein (Shh); test: Sonic hedgehog microarray binding compounds – biochemical, small-molecule microarray, 635/667 nm fluorescence, primary screen (AID 1151); settings: 635 nm fluorescence, higher = more signal;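 also: Shh protein binding to compounds spotted on small-molecule microarray slides; score combines spot fluorescence intensity with signal-to-noise across triplicate slides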
[10] = optical density shifts of acrAB sulA E. coli – strain DRC41, OD650, 48 h, E. coli filamentation inducer project, primary screen (AID 1152); settings: higher = more signal, called active from +8 up or from −8 down;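 also: E. coli MC1000 strain DRC41 lacking acrAB efflux pump and sulA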
[11] = probe aLefty1 binding on compound microarray – biochemical, small-molecule microarray, 635/667 nm fluorescence, primary screen (AID 1153); settings: higher = more signal;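 also: score merges spot fluorescence with signal-to-noise ratio from the scanned slide images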
[12] = plasmodial surface anion channel blockers, osmotic lysis – cell-based, P. falciparum Indochina, OD700, 1 h, primary screen (AID 1154); settings: P. falciparum Indochina infected RBC osmotic lysis, higher = more signal, called active from +8 up or from −8 down
[13] = plasmodial surface anion channel blockers, osmotic lysis – cell-based, P. falciparum Indochina, OD700, 2 h, primary screen (AID 1155);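 also: lysis reports solute entry through the parasite surface anion channel PSAC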; settings: P. falciparum Indochina infected erythrocytes, higher = more signal, called active from +8 up or from −8 down
[14] = changes in parasitized red cell lysis, either direction – P. falciparum Indochina, OD700, 3 h, PSAC antagonist project, primary screen (AID 1156); settings: P. falciparum-infected erythrocytes, osmotic lysis, higher = more signal, called active from +8 up or from −8 down
[15] = plasmodial surface anion channel blockers, osmotic lysis – cell-based, P. falciparum Indochina, OD700, 18 h, primary screen (AID 1157); settings: P. falciparum Indochina infected erythrocytes, osmotic lysis OD700, 18 h; higher = more signal, called active from +8 up or from −8 down
[16] = S6 kinase pathway phospho-S6 level changes – cell-based, A549, cytoblot, luminescence, serum-stimulated, primary screen (AID 1158); settings: 5 h, higher = more signal;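 also: serum-stimulated A549 lung adenocarcinoma cells; signal is phosphorylated S6 detected by cytoblot immunostaining with HRP secondary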
[17] = molecular target: NADPH oxidase 2 (Homo sapiens) (UniProt P04839); test: compounds shifting NOX2 Amplex Red fluorescence – cell-based, HEK293-NOX2, PMA-stimulated, NOX inhibitor project, primary screen (AID 1159); settings: 45 min, higher = more signal, called active from +8 up or from −8 down; also: test concentration not given here
Sequence of NADPH oxidase 2 (Homo sapiens) (P04839 whole entry, looked up): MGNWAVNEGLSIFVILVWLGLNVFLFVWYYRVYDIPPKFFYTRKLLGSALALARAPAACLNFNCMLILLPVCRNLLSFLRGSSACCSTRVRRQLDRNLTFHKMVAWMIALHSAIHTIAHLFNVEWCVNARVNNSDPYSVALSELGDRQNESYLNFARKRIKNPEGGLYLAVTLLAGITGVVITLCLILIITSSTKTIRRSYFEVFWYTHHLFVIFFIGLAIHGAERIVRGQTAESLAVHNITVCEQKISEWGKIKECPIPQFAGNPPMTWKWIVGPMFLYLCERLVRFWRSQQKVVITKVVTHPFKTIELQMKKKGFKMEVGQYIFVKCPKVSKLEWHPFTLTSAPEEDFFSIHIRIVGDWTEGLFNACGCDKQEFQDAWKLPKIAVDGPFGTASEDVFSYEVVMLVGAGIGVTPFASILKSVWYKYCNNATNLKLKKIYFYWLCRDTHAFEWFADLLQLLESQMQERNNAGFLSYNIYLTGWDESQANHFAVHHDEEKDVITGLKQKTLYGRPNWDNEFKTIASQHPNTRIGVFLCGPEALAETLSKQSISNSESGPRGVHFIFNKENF

[18] = molecular target: NADPH oxidase 4 (Homo sapiens) (UniProt Q9NPH5); test: compounds shifting NOX4 Amplex Red fluorescence – cell-based, HEK293-NOX4, tetracycline-induced, NOX inhibitor project, primary screen (AID 1160); settings: HEK293-NOX4, Amplex Red H2O2 fluorescence, 45 min; higher = more signal, called active from +8 up or from −8 down
Sequence of NADPH oxidase 4 (Homo sapiens) (Q9NPH5 whole entry, looked up): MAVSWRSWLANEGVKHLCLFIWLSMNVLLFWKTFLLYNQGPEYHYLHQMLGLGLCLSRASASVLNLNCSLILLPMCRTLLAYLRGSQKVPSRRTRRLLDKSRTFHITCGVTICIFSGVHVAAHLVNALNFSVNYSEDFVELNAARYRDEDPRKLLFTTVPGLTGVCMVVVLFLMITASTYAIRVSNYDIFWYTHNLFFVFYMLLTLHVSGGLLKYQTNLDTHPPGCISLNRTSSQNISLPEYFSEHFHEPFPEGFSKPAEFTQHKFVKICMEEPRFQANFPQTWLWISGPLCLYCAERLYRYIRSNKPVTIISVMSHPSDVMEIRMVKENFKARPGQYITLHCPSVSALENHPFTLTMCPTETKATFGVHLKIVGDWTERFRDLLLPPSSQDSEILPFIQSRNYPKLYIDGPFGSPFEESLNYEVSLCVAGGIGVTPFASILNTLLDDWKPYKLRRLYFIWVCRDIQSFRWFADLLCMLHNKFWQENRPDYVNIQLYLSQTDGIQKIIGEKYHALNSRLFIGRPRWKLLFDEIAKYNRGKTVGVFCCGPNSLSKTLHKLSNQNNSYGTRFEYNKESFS

[19] = molecular target: NADPH oxidase 5 (Homo sapiens) (UniProt Q96PH1); test: compounds shifting NOX5 Amplex Red fluorescence – cell-based, HEK293-NOX5, NOX inhibitor project, primary screen (AID 1161); settings: HEK293-NOX5, ionomycin, 45 min, higher = more signal
Sequence of NADPH oxidase 5 (Homo sapiens) (Q96PH1 whole entry, looked up): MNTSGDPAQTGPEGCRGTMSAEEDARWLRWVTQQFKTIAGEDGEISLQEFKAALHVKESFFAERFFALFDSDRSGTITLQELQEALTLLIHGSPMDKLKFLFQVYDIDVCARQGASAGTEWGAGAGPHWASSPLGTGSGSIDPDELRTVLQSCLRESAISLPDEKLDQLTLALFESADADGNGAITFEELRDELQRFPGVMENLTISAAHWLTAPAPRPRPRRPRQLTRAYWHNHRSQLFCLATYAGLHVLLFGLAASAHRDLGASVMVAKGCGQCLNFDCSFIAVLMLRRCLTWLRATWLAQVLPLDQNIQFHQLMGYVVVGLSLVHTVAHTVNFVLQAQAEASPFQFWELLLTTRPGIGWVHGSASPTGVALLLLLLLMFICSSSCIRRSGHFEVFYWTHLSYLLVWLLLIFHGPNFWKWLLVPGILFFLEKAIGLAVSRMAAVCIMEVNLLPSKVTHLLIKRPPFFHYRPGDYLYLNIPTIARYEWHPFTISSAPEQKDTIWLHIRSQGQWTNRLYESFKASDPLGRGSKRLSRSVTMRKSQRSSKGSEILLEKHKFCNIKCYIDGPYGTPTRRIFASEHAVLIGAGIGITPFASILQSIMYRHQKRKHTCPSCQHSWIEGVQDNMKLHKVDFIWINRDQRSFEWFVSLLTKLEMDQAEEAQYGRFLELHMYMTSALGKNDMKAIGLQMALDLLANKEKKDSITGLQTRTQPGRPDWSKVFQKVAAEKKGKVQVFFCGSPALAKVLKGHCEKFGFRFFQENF

For `C=CC(=O)O[C@@H](Cc1ccccc1)[C@H]1C2C=CCCC=C2CN1Cc1cccc(Cl)c1` (stereo partly specified), the composite z-score [1] was -0.172, the z-score [2] was -0.904 (inactive) and the z-score [3] was 1.03 (inactive). For the same compound, the z-score [4] was -0.678 (inactive), the composite z-score [5] was -0.575 and the composite z-score [6] was -0.082. It also gave a composite z-score [7] of -0.471, a composite z-score [8] of 0.393 and a composite z-score [9] of -0.0211. For the same compound, the z-score [10] was 3.24 (inactive), the composite z-score [11] was -0.378 and the z-score [12] was 1.35 (inactive). For the same compound, the z-score [13] was 0.893 (inactive), the z-score [14] was 0.781 (inactive) and the z-score [15] was 0.182 (inactive). The z-score [16] was 0.711, the z-score [17] was -0.192 (inactive) and the z-score [18] was 0.758 (inactive). For the same compound, the z-score [19] was 0.467.

For `CO[C@H]1COC(=O)CC=C[C@H](C)[C@@H](OC)COC(=O)[C@H](Cc2ccccc2)NC(=O)CC=C[C@@H]1C`, the composite z-score [1] was -0.359, the z-score [2] was -0.89 (inactive) and the z-score [3] was 0.248 (inactive). For the same compound, the z-score [4] was -0.802 (inactive), the composite z-score [5] was -0.234 and the composite z-score [6] was -0.408. The composite z-score [7] was 0.45, the composite z-score [8] was 0.593 and the composite z-score [9] was 2.05. The z-score [10] was -0.76 (inactive), the composite z-score [11] was -0.183 and the z-score [12] was -0.235 (inactive). For the same compound, the z-score [13] was -0.912 (inactive), the z-score [14] was 0.959 (inactive) and the z-score [15] was -2.2 (inactive). The z-score [16] was 0.659, the z-score [17] was 0.93 (inactive) and the z-score [18] was -1.49 (inactive). The z-score [19] was 0.404.

For `C=CCNC(=O)[C@@H]1[C@H]2C(=O)O[C@H](c3ccccc3)[C@H](c3ccccc3)N2[C@H](c2ccc(OCCO)cc2)[C@@]12C(=O)N(C(=O)OCCOC)c1ccc(C#CC3(O)CCCCCC3)cc12`, the composite z-score [1] was 0.281, the z-score [2] was -6.19 (inactive) and the z-score [3] was -0.87 (inactive). For the same compound, the z-score [4] was -1.59 (inactive), the composite z-score [5] was 0.788 and the composite z-score [6] was 0.167. It also gave a composite z-score [7] of 0.42, a composite z-score [8] of 0.469 and a composite z-score [9] of 1.1. The z-score [10] was 2.62 (inactive), the composite z-score [11] was 0.372 and the z-score [12] was 5.36 (inactive). The z-score [13] was 2.14 (inactive), the z-score [14] was 0.539 (inactive) and the z-score [15] was 0.761 (inactive). The z-score [16] was 3.82, the z-score [17] was 1.03 (inactive) and the z-score [18] was 0.845 (inactive). The z-score [19] was -1.14.

For `COc1cccc([C@@H]2[C@@H](C)CC[C@H]3C(=O)N4[C@H](c5cccc(OC)c5)[C@@H](C)CC[C@H]4C(=O)N23)c1`, the composite z-score [1] was 0.0508, the z-score [2] was -1.88 (inactive) and the z-score [3] was 1.38 (inactive). The z-score [4] was -1.18 (inactive), the composite z-score [5] was 0.258 and the composite z-score [6] was 0.054. The composite z-score [7] was 0.504, the composite z-score [8] was 0.824 and the composite z-score [9] was 0.944. The z-score [10] was -0.0799 (inactive), the composite z-score [11] was -0.234 and the z-score [12] was -0.0074 (inactive). For the same compound, the z-score [13] was -0.69 (inactive), the z-score [14] was -1.21 (inactive) and the z-score [15] was -0.987 (inactive). The z-score [16] was 3.15, the z-score [17] was 0.181 (inactive) and the z-score [18] was 0.349 (inactive). The z-score [19] was 0.796.

For `CC(C)[Si](OCCCNS(=O)(=O)c1ccc(Br)cc1)(C(C)C)C(C)C`, the composite z-score [1] was 0.0488, the z-score [2] was -5.53 (inactive) and the z-score [3] was -0.752 (inactive). The z-score [4] was -0.4 (inactive), the composite z-score [5] was 0.623 and the composite z-score [6] was 0.0161. It also gave a composite z-score [7] of 0.923, a composite z-score [8] of 0.31 and a composite z-score [9] of 0.72. The z-score [10] was 3.27 (inactive), the composite z-score [11] was -0.0236 and the z-score [12] was 0.869 (inactive). The z-score [13] was 0.0808 (inactive), the z-score [14] was -3.37 (inactive) and the z-score [15] was -0.442 (inactive). For the same compound, the z-score [16] was 4.17, the z-score [17] was 1.84 (inactive) and the z-score [18] was -0.843 (inactive). It also gave a z-score [19] of -3.06.

With `CCOC(=O)C[C@H]1[C@H](OC(=O)c2ccccc2-c2ccccc2)[C@@H](NC(=O)C2CCCCC2)c2cc(OCCCO)ccc2N1C(=O)c1ccccc1` the composite z-score [1] was 0.364, the z-score [2] was -0.781 (inactive) and the z-score [3] was 10.2 (active). For the same compound, the z-score [4] was -0.278 (inactive), the composite z-score [5] was 0.0739 and the composite z-score [6] was 0.0131. For the same compound, the composite z-score [7] was 0.128, the composite z-score [8] was 0.197 and the composite z-score [9] was 1.1. The z-score [10] was 1.99 (inactive), the composite z-score [11] was -0.191 and the z-score [12] was 1.97 (inactive). The z-score [13] was 0.718 (inactive), the z-score [14] was 0.217 (inactive) and the z-score [15] was 0.402 (inactive). For the same compound, the z-score [16] was -0.073, the z-score [17] was 0.629 (inactive) and the z-score [18] was 0.936 (inactive). It also gave a z-score [19] of -1.64.

In the case of `C=CCNC(=O)[C@H]1[C@@H]2C(=O)O[C@@H](c3ccccc3)[C@@H](c3ccccc3)N2[C@@H](c2ccc(O)cc2)[C@]12C(=O)Nc1ccc(C#CCNC(N)=O)cc12`, the composite z-score [1] is reported as -0.261, the z-score [2] is reported as -0.23 (inactive) and the z-score [3] is reported as -0.594 (inactive). For the same compound, the z-score [4] was -0.759 (inactive), the composite z-score [5] was -0.96 and the composite z-score [6] was 0.468. It also gave a composite z-score [7] of -0.109, a composite z-score [8] of 0.0926 and a composite z-score [9] of 0.103. The z-score [10] was 1.86 (inactive), the composite z-score [11] was 0.599 and the z-score [12] was 1.7 (inactive). For the same compound, the z-score [13] was 1.29 (inactive), the z-score [14] was 0.682 (inactive) and the z-score [15] was 0.506 (inactive). The z-score [16] was 0.583, the z-score [17] was 1.19 (inactive) and the z-score [18] was -0.188 (inactive). For the same compound, the z-score [19] was 0.1.

In the case of `C=C(COC)/C(=C/C[C@H](OC(C)=O)c1ccc(OCCO)cc1)c1cnc2ccccc2c1`, the composite z-score [1] is reported as 0.248, the z-score [2] is reported as -0.843 (inactive) and the z-score [3] is reported as 7.3 (inactive). For the same compound, the z-score [4] was -0.862 (inactive), the composite z-score [5] was 0.864 and the composite z-score [6] was 0.0082. For the same compound, the composite z-score [7] was 0.654, the composite z-score [8] was -0.0171 and the composite z-score [9] was 1.99. The z-score [10] was 1.25 (inactive), the composite z-score [11] was 0.199 and the z-score [12] was 13.5 (active). For the same compound, the z-score [13] was -0.0743 (inactive), the z-score [14] was 1.05 (inactive) and the z-score [15] was -0.947 (inactive). The z-score [16] was -0.117, the z-score [17] was 1.32 (inactive) and the z-score [18] was 0.767 (inactive). It also gave a z-score [19] of -0.593.

With `CO[C@@H]1COC(=O)[C@@H]2CCCN2C(=O)CC=C[C@@H](C)[C@H](OC)COC(=O)[C@@H]2CCCN2C(=O)CC=C[C@H]1C` the composite z-score [1] was -0.137, the z-score [2] was -0.381 (inactive) and the z-score [3] was -0.292 (inactive). The z-score [4] was -0.559 (inactive), the composite z-score [5] was -0.613 and the composite z-score [6] was -0.179. The composite z-score [7] was 0.985, the composite z-score [8] was 0.306 and the composite z-score [9] was 2.1. For the same compound, the z-score [10] was 1.11 (inactive), the composite z-score [11] was -0.0984 and the z-score [12] was -0.0896 (inactive). For the same compound, the z-score [13] was 0.0184 (inactive), the z-score [14] was 0.11 (inactive) and the z-score [15] was -0.113 (inactive). For the same compound, the z-score [16] was 0.956, the z-score [17] was -0.353 (inactive) and the z-score [18] was 0.476 (inactive). For the same compound, the z-score [19] was 0.606.
